For twelve molecules, growth results are on record in PubChem BioAssay (NCI).

Compounds without any hit were thinned out: in the full panel of roughly 83,000, 20% have a hit.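 Compound tested at a single concentration for 48 hours in 96-well plates; a percent growth value below 10 was scored as active.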 Unmarked numbers belong to inactive results. Activity calls are given as the source filed them.

The subject of this assay is MDA-MB-468 breast. The experiment in a line: NCI-60 one-dose screen, 48 h (100 = growth as untreated, 0 = no growth, -100 = all killed). The following applies: 10 µM unless noted.
For the molecule `COc1ccc(C(=O)N2c3ccccc3Sc3ccccc32)c(C(F)(F)F)c1`, the growth is 29.7%.
Consider `CCc1nc(C(N)=O)c(Nc2ccc(N3CCC(N4CCN(C)CC4)CC3)c(OC)c2)nc1NC1CCOCC1`, for which the growth is 69.7%.
For `c1ccc(Cn2cc3c(c2)-c2oncc2CC3)cc1` the value was 47.2%; for `O=C(Nc1cc(Cl)ccc1O)c1cccc(Nc2ccnc(C(F)(F)F)c2)c1`, 16%.
For the molecule `Cc1oc2ncnc(Nc3ccccc3)c2c1C(=O)NCCO`, the growth was 109%.
Regarding `CC1=NNC(=O)C1C` (configuration not stated), the growth is 95.8%.
Turning to `CNCCCNc1ccnc2cc(Cl)ccc12`, the growth was -85% (active).
The result for `O=C(O)c1cc([N+](=O)[O-])ccc1Oc1ccccc1` reads 101%; that for `CCOC(=O)c1c(Nc2ccccc2)nn2c(-c3ccc(OC)cc3)ccnc12`, 91.1%; that for `CN(CCc1ccccn1)c1ccccc1`, 113%.
For the molecule `CCOC(=O)c1ccc2c(c1)nc(-c1ccc(Cl)cc1)n2-c1cc(C(C)(C)C)[nH]n1`, the growth was 18.7%.
On to `Clc1ccc(-n2ncc3c(NCCCN4CCOCC4)ncnc32)cc1`, for which the growth was 74.4%.
